The source of these data is the supplement of paper PMC10849652.

Of roughly 7,900 targets only a part is listed; those with a hit were picked by preference. About 0.6% of all pairs of compound and target were hits. A number with no mark means an inactive call.

Chain of UniProt Q8NE00 (Q8NE00 whole entry, looked up): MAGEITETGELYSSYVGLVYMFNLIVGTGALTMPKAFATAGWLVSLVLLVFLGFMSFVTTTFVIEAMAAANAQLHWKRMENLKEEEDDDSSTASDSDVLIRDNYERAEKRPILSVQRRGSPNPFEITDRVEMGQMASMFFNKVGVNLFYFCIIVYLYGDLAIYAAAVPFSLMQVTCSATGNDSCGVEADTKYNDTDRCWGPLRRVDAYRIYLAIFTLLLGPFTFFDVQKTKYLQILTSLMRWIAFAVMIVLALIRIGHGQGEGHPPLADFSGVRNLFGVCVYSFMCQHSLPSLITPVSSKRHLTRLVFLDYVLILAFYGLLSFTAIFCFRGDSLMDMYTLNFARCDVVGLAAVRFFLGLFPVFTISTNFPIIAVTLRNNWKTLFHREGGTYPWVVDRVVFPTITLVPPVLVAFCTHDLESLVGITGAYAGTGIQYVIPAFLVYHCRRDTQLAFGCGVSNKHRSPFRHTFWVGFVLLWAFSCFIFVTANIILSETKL
Chain of UniProt Q5TAX3 (Q5TAX3 whole entry, looked up): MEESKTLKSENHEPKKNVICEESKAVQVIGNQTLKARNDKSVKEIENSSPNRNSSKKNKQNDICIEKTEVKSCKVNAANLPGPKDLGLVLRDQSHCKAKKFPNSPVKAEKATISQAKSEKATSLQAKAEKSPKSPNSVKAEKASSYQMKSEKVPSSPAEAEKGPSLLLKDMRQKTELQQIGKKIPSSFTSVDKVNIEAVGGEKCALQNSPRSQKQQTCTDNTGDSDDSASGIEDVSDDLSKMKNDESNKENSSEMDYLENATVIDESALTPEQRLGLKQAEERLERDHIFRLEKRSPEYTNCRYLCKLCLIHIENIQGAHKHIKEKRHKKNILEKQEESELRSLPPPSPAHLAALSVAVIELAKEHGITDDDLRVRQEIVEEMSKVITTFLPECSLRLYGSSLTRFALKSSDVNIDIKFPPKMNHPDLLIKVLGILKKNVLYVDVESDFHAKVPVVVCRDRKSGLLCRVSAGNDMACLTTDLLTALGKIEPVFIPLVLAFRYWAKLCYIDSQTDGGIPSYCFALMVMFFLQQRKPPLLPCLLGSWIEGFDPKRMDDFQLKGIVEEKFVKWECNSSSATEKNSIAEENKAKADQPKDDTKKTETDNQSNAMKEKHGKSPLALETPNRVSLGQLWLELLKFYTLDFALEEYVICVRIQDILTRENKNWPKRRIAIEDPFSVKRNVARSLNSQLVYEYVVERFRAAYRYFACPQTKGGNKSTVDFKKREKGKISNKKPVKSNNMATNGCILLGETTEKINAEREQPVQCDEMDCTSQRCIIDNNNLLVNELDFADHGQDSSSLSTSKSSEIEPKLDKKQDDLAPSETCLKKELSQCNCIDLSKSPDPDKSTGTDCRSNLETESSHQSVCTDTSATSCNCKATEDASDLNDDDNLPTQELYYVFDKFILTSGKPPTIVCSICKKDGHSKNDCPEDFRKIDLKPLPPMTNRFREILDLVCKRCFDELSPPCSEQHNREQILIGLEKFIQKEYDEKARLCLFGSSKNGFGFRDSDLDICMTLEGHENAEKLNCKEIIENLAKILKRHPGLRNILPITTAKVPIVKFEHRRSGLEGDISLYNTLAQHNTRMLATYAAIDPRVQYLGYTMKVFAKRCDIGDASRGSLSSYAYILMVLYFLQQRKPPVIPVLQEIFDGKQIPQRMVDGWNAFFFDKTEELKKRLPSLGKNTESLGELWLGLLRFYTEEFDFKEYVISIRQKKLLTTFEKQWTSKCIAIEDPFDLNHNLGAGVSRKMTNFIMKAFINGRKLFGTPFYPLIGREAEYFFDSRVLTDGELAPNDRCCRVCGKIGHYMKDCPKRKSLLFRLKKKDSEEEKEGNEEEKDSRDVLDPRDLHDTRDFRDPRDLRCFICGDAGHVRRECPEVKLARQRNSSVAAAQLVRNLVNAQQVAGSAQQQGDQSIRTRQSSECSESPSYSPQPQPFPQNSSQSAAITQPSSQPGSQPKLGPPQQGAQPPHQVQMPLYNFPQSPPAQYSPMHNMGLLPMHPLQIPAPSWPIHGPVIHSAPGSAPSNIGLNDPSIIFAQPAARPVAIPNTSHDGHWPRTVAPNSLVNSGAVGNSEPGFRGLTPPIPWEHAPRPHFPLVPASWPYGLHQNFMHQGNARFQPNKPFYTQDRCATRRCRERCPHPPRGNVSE
Chain of UniProt P61960 (P61960 whole entry, looked up): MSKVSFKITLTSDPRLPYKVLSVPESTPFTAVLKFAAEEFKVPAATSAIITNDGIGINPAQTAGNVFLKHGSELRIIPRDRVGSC
Chain of UniProt Q5VZI3 (Q5VZI3 whole entry, looked up): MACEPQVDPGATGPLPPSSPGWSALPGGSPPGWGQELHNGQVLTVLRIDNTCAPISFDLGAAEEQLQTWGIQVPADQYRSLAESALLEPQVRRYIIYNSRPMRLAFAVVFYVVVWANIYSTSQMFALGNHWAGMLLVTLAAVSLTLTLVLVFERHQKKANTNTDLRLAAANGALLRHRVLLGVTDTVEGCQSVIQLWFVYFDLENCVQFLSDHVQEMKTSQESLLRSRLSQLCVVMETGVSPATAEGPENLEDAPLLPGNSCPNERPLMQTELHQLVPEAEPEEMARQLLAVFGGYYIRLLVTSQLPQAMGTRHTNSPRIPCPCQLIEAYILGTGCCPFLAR
Chain of UniProt O95857 (O95857 whole entry, looked up): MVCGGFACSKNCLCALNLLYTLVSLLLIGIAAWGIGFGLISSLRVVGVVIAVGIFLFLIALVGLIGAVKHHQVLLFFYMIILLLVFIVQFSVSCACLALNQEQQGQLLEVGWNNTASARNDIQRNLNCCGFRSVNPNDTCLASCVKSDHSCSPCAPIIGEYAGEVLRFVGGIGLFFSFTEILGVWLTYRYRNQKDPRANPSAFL
Chain of UniProt Q96HV5 (Q96HV5 whole entry, looked up): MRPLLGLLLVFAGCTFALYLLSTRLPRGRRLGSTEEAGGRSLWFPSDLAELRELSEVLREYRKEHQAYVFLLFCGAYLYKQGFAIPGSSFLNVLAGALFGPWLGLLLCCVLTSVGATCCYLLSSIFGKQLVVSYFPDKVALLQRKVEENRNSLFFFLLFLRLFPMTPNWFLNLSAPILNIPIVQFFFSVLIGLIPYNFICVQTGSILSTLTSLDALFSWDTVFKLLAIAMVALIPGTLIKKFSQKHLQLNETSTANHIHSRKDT
Chain of UniProt Q9HCN3 (Q9HCN3 whole entry, looked up): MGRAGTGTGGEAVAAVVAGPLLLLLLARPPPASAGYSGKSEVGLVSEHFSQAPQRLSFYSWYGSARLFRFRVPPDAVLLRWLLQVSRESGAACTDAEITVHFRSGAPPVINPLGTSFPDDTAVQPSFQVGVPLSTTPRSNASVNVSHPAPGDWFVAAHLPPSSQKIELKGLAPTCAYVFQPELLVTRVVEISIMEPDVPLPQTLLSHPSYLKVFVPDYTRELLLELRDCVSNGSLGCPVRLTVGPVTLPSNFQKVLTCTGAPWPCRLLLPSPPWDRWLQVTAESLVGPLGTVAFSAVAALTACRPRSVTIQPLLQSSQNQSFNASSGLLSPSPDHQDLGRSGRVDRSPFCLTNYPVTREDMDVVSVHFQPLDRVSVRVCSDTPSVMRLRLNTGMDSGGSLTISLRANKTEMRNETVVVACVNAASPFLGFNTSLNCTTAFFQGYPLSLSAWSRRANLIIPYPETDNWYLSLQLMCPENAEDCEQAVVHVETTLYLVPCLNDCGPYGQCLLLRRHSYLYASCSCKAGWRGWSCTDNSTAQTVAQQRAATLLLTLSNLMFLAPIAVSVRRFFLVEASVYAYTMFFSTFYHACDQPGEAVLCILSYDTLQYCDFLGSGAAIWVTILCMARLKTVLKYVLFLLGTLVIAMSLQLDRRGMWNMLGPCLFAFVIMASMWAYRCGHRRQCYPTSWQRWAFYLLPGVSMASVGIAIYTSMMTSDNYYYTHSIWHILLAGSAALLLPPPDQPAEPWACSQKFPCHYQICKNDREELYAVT
Chain of UniProt P98170 (P98170 whole entry, looked up): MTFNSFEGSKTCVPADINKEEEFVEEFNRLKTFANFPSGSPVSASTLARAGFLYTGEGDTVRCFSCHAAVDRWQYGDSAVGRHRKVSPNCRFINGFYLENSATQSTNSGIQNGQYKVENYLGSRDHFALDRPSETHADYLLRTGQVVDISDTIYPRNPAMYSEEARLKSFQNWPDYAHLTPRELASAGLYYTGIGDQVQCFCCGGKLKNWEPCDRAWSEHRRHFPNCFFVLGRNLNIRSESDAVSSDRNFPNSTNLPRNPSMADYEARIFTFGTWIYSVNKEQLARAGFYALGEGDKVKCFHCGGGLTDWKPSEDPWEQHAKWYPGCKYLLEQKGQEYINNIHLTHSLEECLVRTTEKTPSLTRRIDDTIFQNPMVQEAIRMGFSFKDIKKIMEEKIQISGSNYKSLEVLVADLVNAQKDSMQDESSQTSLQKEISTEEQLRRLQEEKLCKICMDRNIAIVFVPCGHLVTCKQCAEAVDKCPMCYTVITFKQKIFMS
Chain of UniProt Q15906 (Q15906 whole entry, looked up): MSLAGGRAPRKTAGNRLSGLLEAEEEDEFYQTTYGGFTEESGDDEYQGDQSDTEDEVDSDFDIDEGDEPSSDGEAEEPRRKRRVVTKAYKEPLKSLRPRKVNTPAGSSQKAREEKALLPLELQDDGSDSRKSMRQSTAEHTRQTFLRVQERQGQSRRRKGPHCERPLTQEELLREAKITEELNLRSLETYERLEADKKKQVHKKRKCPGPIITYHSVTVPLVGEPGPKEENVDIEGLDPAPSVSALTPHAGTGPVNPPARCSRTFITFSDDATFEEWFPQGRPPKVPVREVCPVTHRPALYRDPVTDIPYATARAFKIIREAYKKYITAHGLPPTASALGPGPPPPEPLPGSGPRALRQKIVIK
Chain of UniProt P51668 (P51668 whole entry, looked up): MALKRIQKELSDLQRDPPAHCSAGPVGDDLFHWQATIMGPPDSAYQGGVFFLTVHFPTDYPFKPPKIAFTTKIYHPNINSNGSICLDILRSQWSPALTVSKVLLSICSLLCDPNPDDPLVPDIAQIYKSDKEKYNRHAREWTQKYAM
Chain of UniProt Q629K1 (Q629K1 whole entry, looked up): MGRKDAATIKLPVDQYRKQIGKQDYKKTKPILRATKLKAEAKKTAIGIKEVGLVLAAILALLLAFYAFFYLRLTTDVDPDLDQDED

Compound in the first experiment: COc1cc2ncnc(Nc3ccc(F)c(Cl)c3)c2cc1OCCCN1CCOCC1 [gefitinib]
Put plainly: log2 fold change, soluble protein after heating vs DMSO (PISA); higher = thermal stabilisation; K562 cells, 10 uM, 30 min; active = over 0.2 and 3.5 SD of the protein, either way, in both replicates (recomputed). In a few lines:
(§1)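 Soluble protein was quantified by TMTpro 16plex LC-MS/MS after channel sums were equalised. It was obtained as the supernatant after 21,000xg for 90 min from pooled aliquots of K562 cells (2×10^6 cells/mL, 10 μM compound, 30 min) heated for 3 min across 48°C-58°C and extracted in PBS with 0.5% NP-40 at 4°C. Thermal stability values are relative to control samples and come from duplicates. They are given as log2 fold changes.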
For TSPAN13 (UniProt O95857), the log2 fold change was 0.047.
The same measure, in the same setting: with U2AF1L5 (UniProt P0DN76) the figure was -0.048.
As for TMEM41A (UniProt Q96HV5), the log2 fold change was 0.034.
Same read-out and setting: the same measure for USP48 (UniProt Q86UV5): 0.053; for TMEM104 (UniProt Q8NE00): 0.061.
As for TMEM219 (UniProt Q86XT9), the log2 fold change was -0.029.
Still for that read-out and setting: with UBAP2L (UniProt F8W726) the figure was -0.012; with WARS1 (UniProt G3V277), 0.021; with UBE2D1 (UniProt P51668), -0.012.
On the same count and under the same terms, with WDR75 (UniProt Q8IWA0) the figure was 0.198; with VPS72 isoform 2 (UniProt Q15906), 0.033; with TMEM268 isoform 3 (UniProt Q5VZI3), -0.079.
As to VDAC1 (UniProt C9JI87), the log2 fold change was -0.014.
Same read-out and setting: the same measure for VWA3B isoform 6 (UniProt Q502W6): 0.008; for WDR46, A0A0G2JJL1: 0.039.
The same measure, in the same setting: the same measure for XIAP (UniProt P98170): 0.115.
In the case of UFM1 isoform 2 (UniProt P61960), the log2 fold change is 0.027.
Same read-out and setting: the same measure for TMEM8A (UniProt Q9HCN3): -0.038; for TUT4 (UniProt Q5TAX3): 0.051; for TRIM23 (UniProt P36406): 0.012.

Compound in another experiment: COc1cccc2cc(-c3nc([C@H]4CC[C@H](C(=O)O)CC4)n4ncnc(N)c34)[nH]c12
The experiment is described as above. The gist of the method:
as §1
Take TSPAN13 (UniProt O95857): the log2 fold change is -0.064.
For the target TOM1 (UniProt O60784), the log2 fold change was 0.094.
In the case of WARS1 (UniProt G3V5U1), the log2 fold change is -0.105.
Still for that read-out and setting: with U2AF1L5 (UniProt P0DN76) the figure was -0.238.
Same read-out and setting: the same measure for TMEM41A (UniProt Q96HV5): 0.092.
On the same count and under the same terms, with USP48 (UniProt Q86UV5) the figure was -0.031; with TRPT1 isoform 4 (UniProt Q86TN4), -0.061.
For TMEM104 (UniProt Q8NE00), the log2 fold change is 0.164.
Same read-out and setting: the same measure for ULBP1 (UniProt Q9BZM6): 0.001.
Same read-out and setting: the same measure for UBAP2L (UniProt F8W726): -0.084.
For WARS1 (UniProt G3V277), the log2 fold change was 0.145.
Consider UBE2D1 (UniProt P51668), for which the log2 fold change was 0.002.
WDR75 (UniProt Q8IWA0): the log2 fold change was -0.078.
As for VPS72 isoform 2 (UniProt Q15906), the log2 fold change is -0.094.
Same read-out and setting: with TMEM268 isoform 3 (UniProt Q5VZI3) the figure was 0.001.
For VDAC1 (UniProt C9JI87), the log2 fold change was -0.014.
For TVP23C (UniProt Q96ET8), the log2 fold change is 0.235.
Still for that read-out and setting: the same measure for TRIQK (UniProt Q629K1): 0.106; for VWA3B isoform 6 (UniProt Q502W6): -0.022.
WDR46, A0A0G2JJL1: the log2 fold change was -0.207.
Same read-out and setting: with XIAP (UniProt P98170) the figure was 0; with XAB2 (UniProt Q9HCS7), 0.105.
Still for that read-out and setting: the same measure for UFM1 isoform 2 (UniProt P61960): 0.008; for TMEM8A (UniProt Q9HCN3): 0.085; for TUT4 (UniProt Q5TAX3): -0.025.
TRIM23 (UniProt P36406): the log2 fold change was 0.039.

Compound in the next experiment: CS(=O)(=O)CCNCc1ccc(-c2ccc3ncnc(Nc4ccc(OCc5cccc(F)c5)c(Cl)c4)c3c2)o1 [lapatinib]
The experiment is described as above. In a few lines:
as §1
With TSPAN13 (UniProt O95857), the log2 fold change was -0.053.
The same measure, in the same setting: the same measure for TMEM41A (UniProt Q96HV5): -0.106; for TMEM104 (UniProt Q8NE00): -0.156; for UBXN8 (UniProt O00124): 0.023.
The same measure, in the same setting: with ULBP1 (UniProt Q9BZM6) the figure was 0.002; with TMEM219 (UniProt Q86XT9), 0.058.
Still for that read-out and setting: the same measure for UBAP2L (UniProt F8W726): 0.067.
For UBE2D1 (UniProt P51668), the log2 fold change is -0.063.
Consider WDR75 (UniProt Q8IWA0), for which the log2 fold change is -0.011.
In the case of VPS72 isoform 2 (UniProt Q15906), the log2 fold change is 0.012.
On the same count and under the same terms, with TMEM268 isoform 3 (UniProt Q5VZI3) the figure was 0.09.
On the same count and under the same terms, with VDAC1 (UniProt C9JI87) the figure was -0.182; with TVP23C (UniProt Q96ET8), -0.14; with VWA3B isoform 6 (UniProt Q502W6), 0.079.
On to WDR46, A0A0G2JJL1, for which the log2 fold change was 0.154.
Consider UTP20 (UniProt O75691), for which the log2 fold change was 0.076.
Still for that read-out and setting: with XIAP (UniProt P98170) the figure was -0.01.
The same measure, in the same setting: with TXNRD1 isoform 7 (UniProt Q16881) the figure was -0.07.
For UFM1 isoform 2 (UniProt P61960), the log2 fold change is -0.052.
Still for that read-out and setting: the same measure for TMEM8A (UniProt Q9HCN3): 0.065; for TUT4 (UniProt Q5TAX3): 0.021; for UBE2J2 isoform 3 (UniProt Q8N2K1): -0.07.
For the target TUBA4A (UniProt C9JJQ8), the log2 fold change is 0.018.
